We go through 15 molecules from PubChem BioAssay (NCATS).

Structures are written as SMILES. Inconclusive results are not listed. Active and inactive are the calls of the source. Calls come from the whole dose curve; as a rule, active = well fitted inhibition curve with a large enough effect; inconclusive = small, poorly fitted or top-dose-only effect; inactive = flat fitted curve, though single readings scatter.

What all share (experiment): qHTS profiling for inhibitors of Plasmodium falciparum proliferation (AID 504749); note: nearly all actives have a fitted effect of over 60% in size
Holding throughout (conditions): P. falciparum in erythrocytes, SYBR Green DNA, 72 h; series mostly up to 28.7 µM
On the technique in general: qHTS replaces the single test concentration by a dilution series.

The test system of one experiment is ATS189. The gist of the method:
(§1)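 Each compound contacts P. falciparum-infected red blood cells for 72 h at 37 C; lysis buffer (Tris, EDTA, saponin, Triton X, SYBR Green I) is added and fluorescence measured next morning; values normalized to controls.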

The next experiment has as its system ATS95. The method, boiled down:
as §1

Another experiment concerns C2A. The gist of the method:
as §1

A further experiment relates to CP185. The method, boiled down:
as §1

For the next experiment, the system named is CP191. The gist of the method: as §1
For the next experiment, the system named is CP192. The method, boiled down: as §1
The next experiment relates to CP201. The method, boiled down:
as §1

Another experiment deals with CP203. The gist of the method:
as §1

The test system of another experiment is CP211. The gist of the method: as §1
Another experiment relates to CP215. The gist of the method: as §1
For the next experiment, the system named is CP217. The gist of the method: as §1
The next experiment deals with CP238. The gist of the method: as §1
In the next experiment the test system is CP250. The method, boiled down: as §1
Another experiment has as its system CP252. The method, boiled down: as §1
Another experiment has as its system CP256. The gist of the method:
as §1

Another experiment has as its system CP262. The gist of the method: as §1
For a further experiment, the system named is CP194. The method, boiled down:
as §1

For the next experiment, the system named is CP237. The gist of the method: as §1
The next experiment relates to CP247. The method, boiled down:
as §1

For the next experiment, the system named is CP260. The gist of the method: as §1
Potency is the fitted concentration of half-maximal effect.

As for `NC(=O)C1(N2CCCCC2)CCN(CCCC(=O)c2ccc(F)cc2)CC1`, the Potency result in the experiment with ATS189, in the experiment with ATS95, with C2A, in the experiment with CP185, in the experiment with CP191 and in the experiment with CP192 was “inactive” in each case. The Potency entry in the experiment on CP201, in the experiment with CP203, in the experiment with CP211, in the experiment on CP215, in the experiment with CP217 and with CP238 was “inactive” in each case. For the same molecule, the Potency result in the experiment on CP250, in the experiment on CP252, in the experiment with CP256 and in the experiment on CP262 was “inactive” each time.
For `NS(=O)(=O)c1cc(C(=O)O)cc(N2CCCC2)c1Oc1ccccc1`, the Potency result with ATS189, in the experiment with ATS95, with C2A, in the experiment with CP185, in the experiment on CP191 and in the experiment with CP192 was “inactive” each time. Moreover, the Potency result with CP194, in the experiment with CP201, in the experiment with CP211, in the experiment on CP215, in the experiment on CP217 and in the experiment on CP237 was “inactive” throughout. The Potency entry in the experiment with CP238, in the experiment with CP247, in the experiment with CP250, in the experiment with CP252, with CP256 and in the experiment with CP260 was “inactive” in each case. Besides, the Potency entry with CP262 is “inactive”.
Consider `COc1ccc(C(Cl)=C(c2ccc(OC)cc2)c2ccc(OC)cc2)cc1`, for which the Potency is 2.82 µM (active) with ATS189; 11.2 µM (active) in the experiment on ATS95; 3.98 µM (active) in the experiment with C2A; 12.6 µM (active) with CP191; 11.2 µM (active) in the experiment on CP217; 10 µM (active) in the experiment with CP238. The Potency with CP250 is 10 µM (active). For the same molecule, the Potency entry with CP192, in the experiment with CP194, with CP201, in the experiment on CP203, in the experiment with CP211 and with CP215 was “inactive” throughout. In the experiment with CP262, the Potency result was “inactive”.
With `CN1CCN(c2cc3c(cc2F)c(=O)c(C(=O)O)cn3-c2ccc(F)cc2)CC1`, the Potency result with ATS189, in the experiment with ATS95, with C2A, in the experiment with CP185, in the experiment with CP191 and in the experiment on CP192 was “inactive” throughout. Further, the Potency result in the experiment with CP201, with CP203, in the experiment with CP211, in the experiment with CP217, in the experiment on CP238 and with CP247 was “inactive” each time. The Potency entry with CP250, with CP252 and in the experiment with CP256 was “inactive” each time.
Regarding `CC(C)NCC(O)c1ccc2ccccc2c1` (stereo unspecified), the Potency was 8.91 µM (active) in the experiment with ATS189; 8.91 µM (active) with ATS95; 8.91 µM (active) in the experiment on CP185; 11.2 µM (active) with CP191; 10.7 µM (active) with CP194; 12 µM (active) in the experiment with CP203. Further, the Potency was 10.7 µM (active) in the experiment on CP215; 8.91 µM (active) in the experiment on CP217; 4.47 µM (active) in the experiment on CP237; 10 µM (active) with CP238; 7.94 µM (active) with CP247; 11.2 µM (active) with CP252. Also, in the experiment with CP260, the Potency is 6.31 µM (active). Also, in the experiment on CP201, the Potency entry was “inactive”.
As for `CC(=O)NC(=O)c1ccccc1O`, the Potency entry with ATS189, in the experiment on ATS95, with C2A, in the experiment on CP185, in the experiment on CP191 and in the experiment with CP192 was “inactive” each time. In addition, the Potency result in the experiment with CP194, in the experiment with CP201, in the experiment on CP203, in the experiment with CP215, in the experiment on CP217 and in the experiment on CP237 was “inactive” in each case. Besides, the Potency entry with CP238, with CP247, in the experiment with CP250, with CP252, with CP256 and in the experiment on CP260 was “inactive” in each case. The Potency result in the experiment with CP262 is “inactive”.
As to `CN1CCC[C@@H]1CCO[C@](C)(c1ccccc1)c1ccc(Cl)cc1`, the Potency entry in the experiment on ATS189, with C2A, in the experiment with CP185, with CP192, in the experiment on CP201 and with CP211 was “inactive” in each case. For the same molecule, the Potency entry in the experiment on CP215, with CP238, in the experiment with CP256, in the experiment with CP260 and in the experiment on CP262 was “inactive” each time.
Take `Cc1ncc(CO)c(C=O)c1O`: the Potency entry in the experiment on ATS189, in the experiment with ATS95, in the experiment on C2A, in the experiment with CP185, in the experiment on CP191 and in the experiment with CP217 was “inactive” throughout. For the same molecule, the Potency entry in the experiment with CP237, in the experiment with CP238, in the experiment with CP247, in the experiment on CP250, with CP252 and in the experiment on CP256 was “inactive” each time. For the same molecule, the Potency result in the experiment with CP260 is “inactive”.
As to `O=C(O)CCNC(=O)c1ccccc1`, the Potency result with ATS189, with ATS95, with C2A, in the experiment on CP185, in the experiment on CP191 and in the experiment with CP194 was “inactive” in each case. The Potency entry in the experiment on CP201, in the experiment on CP203, in the experiment on CP211, in the experiment with CP215, in the experiment with CP217 and in the experiment with CP237 was “inactive” each time. In addition, the Potency result in the experiment on CP238, with CP247, with CP250, with CP252, with CP256 and with CP260 was “inactive” in each case. Moreover, the Potency entry in the experiment with CP262 was “inactive”.
For `CN1CCN(C2=Nc3ccccc3Sc3ccc(Cl)cc32)CC1`, the Potency entry in the experiment with ATS189, in the experiment with C2A, with CP185, in the experiment on CP192, with CP211 and in the experiment on CP238 was “inactive” each time. Moreover, the Potency result in the experiment on CP247, in the experiment with CP250, in the experiment on CP252 and in the experiment on CP256 was “inactive” each time.
As to `COc1ccc(C(=O)c2ccccc2O)c(O)c1`, the Potency entry with ATS189, in the experiment on ATS95, with C2A, in the experiment on CP185, in the experiment with CP192 and in the experiment on CP194 was “inactive” throughout. The Potency result in the experiment with CP201, in the experiment on CP203, in the experiment on CP211, in the experiment with CP238, with CP247 and in the experiment with CP250 was “inactive” in each case. For the same molecule, the Potency result in the experiment on CP256, in the experiment on CP260 and in the experiment with CP262 was “inactive” each time.
Regarding `CC(=O)NO`, the Potency result in the experiment on ATS189, with ATS95, with C2A, with CP185, in the experiment with CP191 and in the experiment on CP192 was “inactive” each time. The Potency entry with CP194, with CP203, with CP211, with CP215, with CP217 and in the experiment on CP237 was “inactive” each time. Besides, the Potency entry in the experiment on CP238, in the experiment with CP247, with CP250, in the experiment with CP252, with CP256 and with CP260 was “inactive” each time. Further, in the experiment with CP262, the Potency result is “inactive”.
`CCCCc1cc2ccccc2c(OCCN(C)C)n1`: the Potency entry in the experiment on ATS189, in the experiment with ATS95, with C2A, with CP185, with CP191 and in the experiment with CP192 was “inactive” each time. Also, the Potency result in the experiment with CP194, in the experiment on CP201, with CP203, with CP211, in the experiment on CP217 and in the experiment on CP238 was “inactive” throughout. The Potency entry in the experiment on CP247, in the experiment with CP250, in the experiment on CP252, with CP256, with CP260 and in the experiment on CP262 was “inactive” each time.
Consider `NCc1ccccc1Sc1ccccc1CO`, for which the Potency entry in the experiment with ATS189, in the experiment on C2A, in the experiment with CP185, in the experiment with CP191, in the experiment on CP192 and in the experiment on CP201 was “inactive” each time. In addition, the Potency result in the experiment on CP211, in the experiment with CP215, in the experiment with CP217, in the experiment on CP238, in the experiment on CP247 and with CP250 was “inactive” in each case. In addition, the Potency entry in the experiment with CP252 and in the experiment with CP260 was “inactive” throughout. For the same molecule, the Potency with CP237 is 8.91 µM (active).
Consider `COc1cc(N)c(Cl)cc1C(=O)NC1CCN(Cc2ccccc2)CC1`, for which the Potency entry with ATS189, in the experiment with ATS95, in the experiment with C2A, in the experiment with CP185, in the experiment with CP192 and with CP194 was “inactive” throughout. Moreover, the Potency entry in the experiment with CP201, in the experiment on CP203, with CP211, in the experiment on CP215, in the experiment with CP217 and with CP237 was “inactive” in each case. The Potency entry in the experiment on CP238, with CP247, in the experiment on CP250, in the experiment on CP252, with CP256 and in the experiment on CP260 was “inactive” throughout. Besides, in the experiment on CP262, the Potency entry is “inactive”.
